About 2,000 (36%) of roughly 5,500 compounds were called active. Roughly 18% stayed inconclusive and do not appear here. Rule as the data show it: active = normalized growth mostly below about 0.91 (no sharp cut-off); inconclusive = no clear call, values can overlap the other calls; inactive = mostly above about 0.92. This is one part of the list.
Assay: chemical genetic growth profiling, strain panel (AID 1159580);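 also: tested at 20 µM; growth read once vehicle control cultures reached saturation at 30 °C; 1 = growth at the plate median or of vehicle wells; lower values mean less growth of the strain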
Settings: S. cerevisiae deletion strains, growth OD
[1] = locus YAL040C, strain CLN3, hits give low values
[2] = locus YCL061C, strain MRC1 (second series), hits give low values
[3] = locus YDR363W, strain ESC2, hits give low values
[4] = locus YER002W, strain NOP16, hits give low values
[5] = locus YGR229C, strain SMI1, hits give low values
[6] = locus YNL175C, strain NOP13, hits give low values
[7] = locus YNL197C, strain WHI3, hits give low values
[8] = locus YNL224C, strain SQS1, hits give low values
[9] = locus YOR083W, strain WHI5 (second series), hits give low values
[10] = locus YAL021C, strain ccr4, hits give low values
[11] = locus YAL026C, strain drs2, hits give low values
[12] = locus YAL030W, strain snc1, hits give low values
[13] = locus YBL061C, strain skt5, hits give low values
[14] = locus YBR009C, strain hhf1, hits give low values
[15] = locus YBR023C, strain chs3, hits give low values
[16] = locus YBR171W, strain sec66, hits give low values
[17] = locus YBR231C, strain swc5, hits give low values
[18] = locus YBR279W, strain paf1, hits give low values
[19] = locus YCL011C, strain gbp2, hits give low values
[20] = locus YCL016C, strain dcc1, hits give low values
[21] = locus YCL069W, strain vba3, hits give low values
[22] = locus YCR088W, strain abp1, hits give low values
[23] = locus YDL005C, strain med2, hits give low values
[24] = locus YDL040C, strain nat1, hits give low values
[25] = locus YDR001C, strain nth1, hits give low values
[26] = locus YDR069C, strain doa4, hits give low values
[27] = locus YDR137W, strain rgp1, hits give low values
[28] = locus YDR159W, strain sac3, hits give low values
[29] = locus YDR297W, strain sur2, hits give low values
[30] = locus YDR334W, strain swr1, hits give low values
[31] = locus YDR335W, strain msn5, hits give low values
[32] = locus YDR392W, strain spt3, hits give low values
[33] = locus YEL003W, strain gim4, hits give low values
[34] = locus YEL037C, strain rad23, hits give low values
[35] = locus YEL061C, strain CIN8 (second series), hits give low values
[36] = locus YER015W, strain faa2, hits give low values
[37] = locus YER016W, strain bim1, hits give low values
[38] = locus YER111C, strain swi4, hits give low values
[39] = locus YER155C, strain BEM2 (second series), hits give low values
[40] = locus YFR010W, strain ubp6, hits give low values
[41] = locus YGL167C, strain pmr1, hits give low values
[42] = locus YGL173C, strain kem1, hits give low values
[43] = locus YGL227W, strain vid30, hits give low values
[44] = locus YGL240W, strain doc1, hits give low values
[45] = locus YGL253W, strain hxk2, hits give low values
[46] = locus YHR013C, strain ard1, hits give low values
[47] = locus YHR027C, strain rpn1, hits give low values
[48] = locus YHR030C, strain SLT2, hits give low values
[49] = locus YHR079C, strain IRE1, hits give low values
[50] = locus YHR142W, strain chs7, hits give low values
[51] = locus YJL092W, strain hpr5, hits give low values
[52] = locus YJL095W, strain BCK1 (second series), hits give low values
[53] = locus YJL095W, strain BCK1, hits give low values
[54] = locus YJL115W, strain asf1, hits give low values
[55] = locus YJL129C, strain trk1, hits give low values
[56] = locus YJL154C, strain vps35, hits give low values
[57] = locus YJL164C, strain tpk1, hits give low values
[58] = locus YJL166W, strain qcr8, hits give low values
[59] = locus YJL187C, strain SWE1, hits give low values
[60] = locus YJR066W, strain TOR1, hits give low values
[61] = locus YKL160W, strain elf1, hits give low values
[62] = locus YKR026C, strain gcn3, hits give low values
[63] = locus YKR091W, strain srl3, hits give low values
[64] = locus YLL001W, strain dnm1, hits give low values
[65] = locus YLL026W, hits give low values
[66] = locus YLL041C, strain sdh2, hits give low values
[67] = locus YLR027C, strain aat2, hits give low values
[68] = locus YLR221C, strain rsa3, hits give low values
[69] = locus YLR258W, strain gsy2, hits give low values
[70] = locus YLR262C, strain YPT6 (second series), hits give low values
[71] = locus YLR320W, strain mms22, hits give low values
[72] = locus YLR342W, strain FKS1, hits give low values
[73] = locus YLR357W, strain rsc2, hits give low values
[74] = locus YLR370C, strain arc18, hits give low values
[75] = locus YLR384C, strain iki3, hits give low values
[76] = locus YML120C, strain ndi1, hits give low values
[77] = locus YMR058W, strain fet3, hits give low values
[78] = locus YMR125W, strain sto1, hits give low values
[79] = locus YMR129W, hits give low values
[80] = locus YMR205C, strain PFK2, hits give low values
[81] = locus YMR231W, strain pep5, hits give low values
[82] = locus YNL071W, strain lat1, hits give low values
[83] = locus YNL183C, strain NPR1, hits give low values
[84] = locus YNL209W, strain ssb2, hits give low values
[85] = locus YNL248C, strain rpa49, hits give low values
[86] = locus YNL322C, strain KRE1 (second series), hits give low values
[87] = locus YNR049C, strain mso1, hits give low values
[88] = locus YOR001W, strain rrp6, hits give low values
[89] = locus YOR070C, strain gyp1, hits give low values
[90] = locus YOR080W, strain dia2, hits give low values
[91] = locus YOR083W, strain WHI5, hits give low values
[92] = locus YOR106W, strain vam3, hits give low values
[93] = locus YOR231W, strain MKK1, hits give low values
[94] = locus YOR265W, strain rbl2, hits give low values
[95] = locus YOR270C, strain vph1, hits give low values
[96] = locus YOR290C, strain snf2, hits give low values
[97] = locus YPL051W, strain arl3, hits give low values
[98] = locus YPL078C, strain atp4, hits give low values
[99] = locus YPL106C, strain sse1, hits give low values
[100] = locus YPL240C, strain hsp82, hits give low values
[101] = locus YPL256C, strain CLN2, hits give low values

Measured: normalized growth

Nc1ccc(CCN2CCN(c3cccc(C(F)(F)F)c3)CC2)cc1
inactive: [1] 1.05 | [2] 0.973 | [3] 0.894 | [4] 1.03 | locus YMR307W, strain GAS1, hits give low values 1.02 | [6] 1.02 | [7] 1 | [8] 1.01 | [9] 1.02
active: [5] 0.501

NCCC1CCCC(CCN)N1 (stereo not drawn)
inactive: locus YAL013W, strain DEP1, hits give low values 1.01 | [1] 1.01 | [2] 1.01 | [3] 1.01 | [4] 0.995 | locus YGR078C, strain PAC10, hits give low values 1.02 | [5] 1.01 | locus YJR075W, strain HOC1, hits give low values 1.01 | locus YNL153C, strain GIM3, hits give low values 1.01 | [6] 1 | [7] 1 | [8] 1 | [9] 1.01 | locus YPL055C, strain LGE1, hits give low values 1.02 | locus YPL241C, strain CIN2, hits give low values 1.01

COc1ccc2nc(S(=O)Cc3ncc(C)c(OC)c3C)[nH]c2c1 (stereo not drawn)
active: [10] 0.795 | [14] 0.907 | [18] 0.913 | [26] 0.812 | [32] 0.556 | [39] 0.812 | [46] 0.753 | [48] 0.791 | [53] 0.752 | [68] 0.904 | [70] 0.857 | [71] 0.765 | [82] 0.702 | [89] 0.897 | [92] 0.857 | [97] 0.846
inactive: [11] 1 | [12] 1.02 | [13] 1.01 | [15] 0.957 | [16] 1.02 | [17] 0.953 | [19] 1.01 | [20] 0.962 | locus YCL061C, strain MRC1, hits give low values 1.01 | [21] 1.02 | [22] 1.02 | [23] 1.02 | [24] 1.02 | [25] 1.02 | [27] 0.907 | [28] 0.975 | locus YDR195W, strain ref2 1.02 | [29] 1.01 | [30] 1.01 | [31] 1 | [33] 1.01 | [34] 1.02 | [35] 1.02 | [36] 0.987 | [37] 1.02 | [38] 1.02 | [40] 0.999 | [41] 1.02 | [42] 1.01 | [43] 1.02 | [44] 0.934 | [45] 1.01 | [47] 1.01 | [49] 0.885 | [50] 1.01 | [51] 1.02 | [52] 1.02 | [54] 1.02 | [55] 0.994 | [56] 1.02 | [57] 0.942 | [58] 0.911 | [59] 0.998 | [60] 0.879 | [61] 0.941 | [62] 1.01 | [63] 1.02 | [64] 1.01 | [65] 0.983 | [66] 1.02 | [67] 0.948 | [69] 0.989 | [72] 1.01 | [73] 1 | [74] 1.02 | [75] 1.03 | [76] 0.975 | [77] 0.999 | [78] 1.01 | [79] 1.03 | [80] 0.915 | [81] 1.01 | [83] 0.86 | [84] 0.98 | [85] 1.02 | [86] 1.03 | [87] 1.02 | [88] 0.996 | [90] 1.01 | [91] 0.984 | [93] 1.04 | [94] 0.995 | [95] 0.994 | [96] 0.991 | [98] 0.989 | [99] 1 | [100] 1.01 | [101] 0.988

COc1ccnc(CS(=O)c2nc3ccc(OC(F)F)cc3[nH]2)c1OC (stereo not drawn)
inactive: [10] 0.993 | [11] 1.04 | [12] 1.02 | [13] 1.04 | [14] 0.991 | [15] 1.04 | [16] 1.03 | [17] 1.01 | [18] 1.04 | [19] 1.02 | [20] 1.03 | [21] 1.02 | [22] 1.03 | [23] 1.02 | [24] 1.03 | [25] 1.02 | [26] 1.02 | [27] 1.05 | [28] 0.94 | locus YDR195W, strain ref2 1.01 | [29] 1.02 | [30] 1.03 | [31] 1.05 | [32] 0.925 | [33] 1.02 | [34] 1.03 | [35] 1.02 | [36] 1.03 | [37] 1.04 | [38] 1.05 | [39] 0.917 | [40] 1.01 | [41] 1.02 | [42] 0.989 | [43] 1.03 | [44] 0.977 | [45] 1.05 | [46] 1.05 | [47] 0.989 | [48] 0.864 | [49] 0.946 | [50] 1.05 | [51] 1.01 | [52] 1.02 | [53] 0.89 | [54] 1.02 | [55] 1.03 | [56] 1.02 | [57] 1 | [58] 0.989 | [59] 1.01 | [60] 0.922 | [61] 1.03 | [62] 1.04 | [63] 1.03 | [64] 0.98 | [65] 1.02 | [66] 1.01 | [67] 1.01 | locus YLR113W, strain HOG1, hits give low values 0.926 | [68] 0.982 | [69] 1.04 | [70] 1.01 | [71] 0.936 | [72] 1.02 | [73] 1 | [74] 1.03 | [75] 1.01 | [76] 1 | [77] 1.04 | [78] 1.02 | [79] 1.03 | [80] 1.01 | [81] 1.03 | [82] 1.02 | [83] 0.868 | [84] 1.02 | [85] 1.06 | [86] 1.05 | [87] 1.03 | [88] 1 | [89] 1.02 | [90] 1.04 | [91] 0.995 | [92] 1.02 | [93] 0.953 | [94] 1 | [95] 1.2 | [96] 1.06 | [97] 1 | [98] 1.04 | [99] 1.03 | [100] 1.03 | [101] 0.969

From PubChem BioAssay AID1159580 (chemical genetic matrix, 2015)
